Screens deposited in PubChem by several laboratories.
Compounds with a hit are over-represented: about 3% of the library has one in this group of screens.
aSyn 5UTR inh = MLPCN primary screen, SNCA 5' untranslated region. alpha-synuclein 5'UTR reporter, inhibitor activity. 0.82% of 300,000 active. inhibition, % (tested at 7.5 µM); in the data active = inhibition above about 60%;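 also: H4 neuroglioblastoma cells stably carrying SNCA 5'UTR luciferase fusion; 0% = DMSO wells and 100% = positive control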
IEC-6 cytotox = cytotoxicity in IEC-6 intestinal epithelial cells, primary screen, cytotoxicity control for KLF5 inhibitor project, cell-based, luminescence. IEC-6 cytotoxicity, luminescence viability. inhibition, % at 5 µM. 0.78% of 290,000 active. AID 1825, 2009; in the data active = inhibition above about 22%;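 also: 0% = plate median of test compound wells and 100% = cytotoxic reference compound wells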
SKKanGAS inh = S. pyogenes SKKanGAS growth inhibitors in kanamycin, primary screen, streptokinase expression inhibitor project, SKKanGAS strain, BacTiter-Glo luminescence; AID 1662, 2009; inhibition, % at 7.5 µM; 1.3% of 300,000 active; 6 h;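 active = mean replicate score, as percent of positive control median, at least 50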;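 also: strain carries kanamycin resistance gene driven by streptokinase promoter and grows in 40 µg/ml kanamycin; loss of luminescence reflects streptokinase promoter inhibition or plain growth inhibition; 0% = median of DMSO wells and 100% = positive control at its reference dose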
KLF5 inhibitor = KLF5 expression inhibitors, primary screen, DLD-1 cells, luminescence | DLD-1 KLF5 promoter-luciferase reporter | inhibition, % at 5 µM | 0.23% of 290,000 active;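 active = inhibition above a per-plate limit of that plate's mean compound inhibition plus 3 SD, cut at about 60% in these data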;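 also: 0% = DMSO wells and 100% = LY294002 at 200 µM; higher means less KLF5 promoter-driven luciferase light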
CSC inhib = cancer stem cell viability inhibitors, primary screen, luminescence; AID 2717, 2010; 1.1% of 300,000 active; inhibition, % at 7.5 µM; cancer stem cell-like cells viability; in the data active = inhibition above about 75%; tested in HMLE shEcad cells
* marks the source's active call; other numbers are inactive results.

Screening COc1cc(-c2nc3ccccc3s2)ccc1O returned aSyn 5UTR inh -221.7, IEC-6 cytotox 4.8, SKKanGAS inh 1.6, KLF5 inhibitor -92.7 and CSC inhib 21.5.
O=C(Cc1ccc([N+](=O)[O-])cc1)N/N=C/c1ccc([N+](=O)[O-])o1 was read as aSyn 5UTR inh 88.7*, IEC-6 cytotox -12.9, SKKanGAS inh inconclusive, KLF5 inhibitor -26.3 and CSC inhib -15.9.
Screening O=C(Nc1ccc(Cl)c(Cl)c1)Nc1nccs1 returned aSyn 5UTR inh -63.8, IEC-6 cytotox 77.8*, SKKanGAS inh 54.7*, KLF5 inhibitor 33.1 and CSC inhib 95.1*.
For COc1cccc(N2CCN(CC(=O)Nc3ccc(SC(F)F)cc3)CC2)c1 the results were aSyn 5UTR inh 53.4, IEC-6 cytotox -1.3, SKKanGAS inh 4.3, KLF5 inhibitor -21.0 and CSC inhib -1.6.
Screening O=C(N/N=C1\CC2CC=CC12)c1ccc(Br)cc1 (centres undefined) returned aSyn 5UTR inh -8.4, IEC-6 cytotox 2.8, SKKanGAS inh -4.8, KLF5 inhibitor -14.6 and CSC inhib -7.6.
`COc1ccc(Cl)cc1C(=O)NNC(=S)NC(=O)c1cc(-c2ccccc2)nc2ccccc12` gave aSyn 5UTR inh -11.1, IEC-6 cytotox 6.6, SKKanGAS inh 80.4*, KLF5 inhibitor 3.8 and CSC inhib -5.7.
Screening O=C(O)CCNC(=O)c1ccc(NC(=O)Cc2ccc(Cl)cc2)cc1 returned aSyn 5UTR inh -7.6, IEC-6 cytotox 2.9, SKKanGAS inh 4.0 and KLF5 inhibitor -3.5.
For COc1ccccc1/C=C/C1(C(=O)NC2CCCC2)CC(=O)N1c1ccccc1 (centres undefined) the results were aSyn 5UTR inh -138.4, IEC-6 cytotox 5.4, SKKanGAS inh 10.9, KLF5 inhibitor -4.0 and CSC inhib 51.1.
`O=[N+]([O-])c1ccc(CNCc2cc(Cl)ccc2O)cc1` gave CSC inhib -2.4.
For O=C(CN1CCCCCC1)Nc1ccccc1Oc1ccccc1 the results were aSyn 5UTR inh 17.3, IEC-6 cytotox -0.6, SKKanGAS inh -5.5, KLF5 inhibitor -20.3 and CSC inhib 79.6*.
For CC(=O)Oc1c(I)cc(I)cc1C(=O)Nc1ccc(Cl)cc1 the results were aSyn 5UTR inh 18.8, IEC-6 cytotox 4.5, SKKanGAS inh 124.4*, KLF5 inhibitor 13.2 and CSC inhib 107.6*.
Screening Cc1ccnc(NS(=O)(=O)c2cc(C(F)(F)F)ccc2Cl)c1 returned aSyn 5UTR inh 8.8, IEC-6 cytotox 2.0, SKKanGAS inh -0.2, KLF5 inhibitor -40.5 and CSC inhib -22.3.
`Nc1ncnc2c1ncn2[C@H]1C[C@H](O)[C@@H](CO)O1` gave IEC-6 cytotox 4.9, KLF5 inhibitor -25.9 and CSC inhib -2.8.
Screening COCCNC(=S)N(CCc1c(C)[nH]c2ccc(Cl)cc12)Cc1cccs1 returned aSyn 5UTR inh -10.2, IEC-6 cytotox -6.8, SKKanGAS inh 31.9, KLF5 inhibitor -21.5 and CSC inhib 79.4*.
`CC(C)(C)c1ccc2c(c1)OC(C(=O)N/N=C\c1ccncc1)CO2` (centres undefined) gave aSyn 5UTR inh 5.2, IEC-6 cytotox 2.3, SKKanGAS inh -19.5, KLF5 inhibitor 8.9 and CSC inhib -3.8.
Cc1ccc(-n2nnnc2SCC(=O)NC(=O)Nc2ccc3c(c2)OCCO3)cc1 was read as aSyn 5UTR inh -160.1, IEC-6 cytotox -7.4, SKKanGAS inh 49.9* and KLF5 inhibitor -103.0.
Screening NC(=O)c1c(NC(=O)c2cc3ccccc3o2)sc2c1CCC2 returned aSyn 5UTR inh -31.5, IEC-6 cytotox 12.1, SKKanGAS inh 16.0, KLF5 inhibitor -128.3 and CSC inhib -5.0.
For Cc1ccc(CSc2nnc(-c3ccc4c(c3)OCO4)o2)cc1 the results were aSyn 5UTR inh -9.9, IEC-6 cytotox -1.3, SKKanGAS inh -1.6, KLF5 inhibitor 1.5 and CSC inhib -3.7.
Screening CCOc1ccc(OCCCC(=O)NCCc2ccc(OC)cc2)cc1 returned aSyn 5UTR inh -14.0, IEC-6 cytotox -1.2, SKKanGAS inh -4.7, KLF5 inhibitor -29.3 and CSC inhib -9.0.
`COc1ccccc1C(=O)NNC(=S)NC(=O)c1cc(OC)c(OC)c(OC)c1` gave aSyn 5UTR inh 72.5*, IEC-6 cytotox 4.8, SKKanGAS inh 79.9*, KLF5 inhibitor -33.1 and CSC inhib -1.9.
For Nc1nonc1-c1nc2ccccc2n1CC(=O)O the results were aSyn 5UTR inh -30.6, IEC-6 cytotox -0.5, SKKanGAS inh 3.1, KLF5 inhibitor -15.2 and CSC inhib -4.4.
CC(C)(c1cc(Br)c(O)c(Br)c1)c1cc(Br)c(O)c(Br)c1 was read as CSC inhib 103.3*.
`Cc1c(C(=O)N2CCC[C@H]2CO)oc2c(F)cccc12` gave aSyn 5UTR inh -46.8, IEC-6 cytotox -3.7, SKKanGAS inh -0.1, KLF5 inhibitor -27.3 and CSC inhib -11.4.
Brc1ccc2ncc(Br)cc2c1 was read as aSyn 5UTR inh -1.9, IEC-6 cytotox -9.5, SKKanGAS inh -2.2, KLF5 inhibitor -22.7 and CSC inhib -5.7.
COc1cc(C(=O)Oc2c(OC)cc(C(=S)N3CCOCC3)cc2OC)cc(OC)c1OC was read as aSyn 5UTR inh 11.3, IEC-6 cytotox -5.7, SKKanGAS inh -1.9, KLF5 inhibitor -13.5 and CSC inhib -21.0.
CCN(CC(=O)NCc1ccc(Cl)cc1)C(=O)CCOc1ccc(C)cc1 was read as aSyn 5UTR inh 10.2, SKKanGAS inh 0.1 and CSC inhib -8.2.
Screening O=C(/C=C/c1ccco1)Oc1cc(Br)cc(/C=N/NC(=O)c2ccccc2O)c1 returned aSyn 5UTR inh 95.9*, IEC-6 cytotox 0.8, SKKanGAS inh 88.2*, KLF5 inhibitor -4.9 and CSC inhib 8.8.
For O=C(Nc1ccc([N+](=O)[O-])cc1Cl)c1cc(Cl)ccc1O the results were CSC inhib 102.4*.
Screening C=CCNC(=O)N1CCCC(C(=O)c2cccc(OC(C)C)c2)C1 (centres undefined) returned aSyn 5UTR inh -88.9, IEC-6 cytotox -10.9, SKKanGAS inh 2.3, KLF5 inhibitor -65.1 and CSC inhib -10.7.
For O=C(CSc1nc2nc(-c3cccs3)cc(C(F)(F)F)c2c(=O)[nH]1)Nc1c(F)c(F)c(F)c(F)c1F the results were aSyn 5UTR inh 4.2, IEC-6 cytotox 6.8, SKKanGAS inh 42.1, KLF5 inhibitor -23.6 and CSC inhib 88.1*.
`O=[N+]([O-])c1cc(S(=O)(=O)C(F)(F)F)ccc1Sc1nc2ccccc2[nH]1` gave aSyn 5UTR inh -20.3, IEC-6 cytotox -3.6, SKKanGAS inh 98.9*, KLF5 inhibitor -0.2 and CSC inhib 113.1*.
Screening CN1/C(=C/c2cccc[n+]2CCO)Sc2ccccc21 returned aSyn 5UTR inh -0.6, IEC-6 cytotox 3.0, SKKanGAS inh 3.2, KLF5 inhibitor -18.1 and CSC inhib -9.3.
COc1cccc(CNCCc2c[nH]c3ccccc23)c1OCc1ccc(F)cc1 was read as aSyn 5UTR inh -15.1, IEC-6 cytotox -0.3, SKKanGAS inh 4.3, KLF5 inhibitor -3.5 and CSC inhib 15.1.
